Results from the supplement of paper PMC7801607.

Legend:
CHO = assay: % viability of CHO cells (MTT); higher = less toxic; conditions: 48 h
Procedure, shortened: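 CHO cells were seeded at 10^6 cells/well in 200 µL and left overnight to attach. The medium was then replaced with fresh medium containing compound at 2 or 20 µM for 48 h. Survival was read colorimetrically with the tetrazolium (MTT) assay. Percent viability was expressed relative to untreated cells.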

HepG2-A16-CD81 = assay: % inhibition of HepG2 viability (CellTiter-Glo); higher = more toxic; conditions: 5 µM
[1] = system: Plasmodium falciparum NF54 stage IV/V gametocytes; assay: % inhibition of gametocyte viability (PrestoBlue); higher = more inhibition; conditions: 48 h
Procedure, shortened: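 Stage IV/V NF54 gametocytes (2% gametocytaemia, 5% haematocrit, 100 µL/well) were exposed to compound at 1 or 5 µM. Incubation was 48 h at 37 °C, stationary and hypoxic, followed by 10 µL PrestoBlue for 2 h. Fluorescence at 612 nm was read on 70 µL of transferred supernatant. Percent inhibition of gametocyte viability was normalised to DMSO and kill controls from a single run.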

[2] = system: Plasmodium falciparum NF54 asexual blood stage; assay: % inhibition of asexual blood stage proliferation (pLDH); higher = more inhibition; conditions: 72 h
Procedure, shortened: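 Plasmodium falciparum NF54 ring-stage cultures (1% haematocrit, 2% parasitaemia) were exposed to compound at 2 or 20 µM in 96-well plates. Incubation was 72 h at 37 °C under 4% CO2, 3% O2 and 93% N2. Survival was read colorimetrically at 620 nm with the parasite lactate dehydrogenase assay. Percent inhibition of asexual proliferation was normalised to DMSO and kill controls, and the screen was run on two separate occasions.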

[3] = system: Plasmodium falciparum NF54 stage IV/V gametocytes; assay: % inhibition of gametocyte viability (ATP bioluminescence); higher = more inhibition; conditions: 24 h
Procedure, shortened: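 In 96-well plates, compound at 1 or 5 µM was added to 30,000 density-gradient-enriched stage IV/V NF54 gametocytes per well and incubated for 24 h at 37 °C. ATP readout used the Promega BacTiter Glo bioluminescence system. Percent inhibition of gametocyte viability comes from a single run, normalised to control wells.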

[4] = system: Plasmodium falciparum NF54 stage IV/V gametocytes; assay: % inhibition of gametocyte viability (luciferase reporter); higher = more inhibition; conditions: 48 h
Procedure, shortened: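 Compound at 1 or 5 µM was added to stage IV/V NF54-Pfs16-GFP-Luc gametocytes (2% gametocytaemia, 2% haematocrit) and incubated stationary and hypoxic at 37 °C for 48 h. A GloMax-Multi+ reader measured luminescence over 10 s integration on 30 µL lysate plus 30 µL Promega luciferin substrate. Percent inhibition values were normalised to controls within a single run.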

[5] = system: Plasmodium berghei ANKA liver stage in HepG2-A16-CD81; assay: % inhibition of liver stage parasite viability (luciferase); higher = more inhibition; conditions: 5 µM; 48 h
Experimental: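 Single-concentration screen of the MMV Pandemic Response Box. P. falciparum NF54 asexual blood stages: pLDH assay, 72 h at 37 °C, 2 and 20 µM, n=2. Stage IV/V gametocytes (NF54): luciferase reporter (NF54-Pfs16-GFP-Luc, 48 h), ATP bioluminescence (24 h) and PrestoBlue (48 h) at 1 and 5 µM, n=1. P. berghei liver stage (luciferase in HepG2-A16-CD81, 48 h post infection) at 5 µM, n=4. All normalised to DMSO and kill controls as % inhibition.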
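Throughout, for % inhibition of HepG2 viability (CellTiter-Glo): HepG2-A16-CD81 hepatoma cells plated as in the liver-stage assay but without sporozoites, with DMSO wells as negative and 25 µM puromycin as positive control.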

SMILES	% viability of CHO cells (CHO; 2 µM) [%]	% viability of CHO cells (CHO; 20 µM) [%]	% inhibition of HepG2 viability (HepG2-A16-CD81) [%]	% inhibition of gametocyte viability ([1]; 1 µM) [%]	% inhibition of gametocyte viability ([1]; 5 µM) [%]	% inhibition of asexual blood stage proliferation ([2]; 2 µM) [%]	% inhibition of asexual blood stage proliferation ([2]; 20 µM) [%]	% inhibition of gametocyte viability ([3]; 1 µM) [%]	% inhibition of gametocyte viability ([3]; 5 µM) [%]	% inhibition of gametocyte viability ([4]; 1 µM) [%]	% inhibition of gametocyte viability ([4]; 5 µM) [%]	% inhibition of liver stage parasite viability [5] [%]
CC(=O)Oc1ccccc1C(=O)Nc1ncc([N+](=O)[O-])s1	91.3	111	3.62	14.9	28.5	14.2	71.2	10.5	5	0.222	17.6	65.9
COc1ccc(NS(=O)(=O)c2ccc(Cl)s2)cn1	98	100	6.74	< 0	6.82	22.6	48.5	< 0	< 0	4.39	< 0	-1.42
O=C(O)CSc1cc(NS(=O)(=O)c2cccc3cccnc23)c2ccccc2c1O	95.5	80.9	2.37	< 0	29.3	70.5	81	0.374	< 0	< 0	< 0	35.4
CC(C)c1cc2c(cc1S(=O)(=O)O)[C@@]1(C)CCC[C@@](C)(C(=O)O)[C@@H]1CC2	93.3	109	3.51	43.4	12.4	26	89	< 0	< 0	< 0	< 0	38.5
COc1ccc2nc(-c3ccccc3)cc(O)c2c1	85.4	80.2	6.13	< 0	7.99	66.9	94.3	29.5	13.5	< 0	8.89	78.6
CCCCCc1ccc(C(=O)NCCn2cc(CCCCCc3cnc(N)[nH]3)nn2)cc1	125	153	2.88	< 0	63.4	72.9	96.5	< 0	< 0	< 0	< 0	37.7
NS(=O)(=O)c1ccc(NC(=O)NC(c2ccccc2)c2ccccc2)cc1	258	58.6	4.57	< 0	7.57	3.15	82.5	< 0	< 0	< 0	< 0	19.3
COc1ccc(COc2cc3oc(=O)c4cc(C(C)O)ccc4c3cc2OC)cc1 (stereo not drawn)	81.5	74.4	6.8	11	11.6	35.7	80.4	6.77	< 0	< 0	< 0	8.21
CC1(C)C[C@H]1C(=O)N/C(=C\CCCCSC[C@@H](N)C(=O)O)C(=O)O	229	49.5	-5.39	25.1	25.8	20.8	20.1	< 0	< 0	< 0	< 0	12.4
Nc1nc(=O)c(Br)c(-c2cccc(Cl)c2)[nH]1	102	109	6.4	9.16	21	18.2	68.9	4.05	< 0	< 0	5.01	-7.9
O=C(O)c1cc(-c2ccc(Br)cc2)nc2ccc(Cl)cc12	96.8	111	3.15	14.7	5.76	7.74	-6.63	< 0	< 0	< 0	< 0	-34.6
CCCNc1ccc(S(=O)(=O)Nc2cc(C)on2)cc1	93.3	116	-1.94	-0.214	6.51	1.93	-9.2	0.832	< 0	< 0	< 0	32.4
O=C(Nc1ccccc1C(=O)O)c1cccc(Oc2ccccc2)c1	113	61	6.41	37.4	5.84	-5.74	-12.5	< 0	< 0	< 0	< 0	-3.28
CCc1ccccc1OCCN1CCCCCC1	96.9	109	14	15.5	15.2	10.6	87.1	6.82	< 0	< 0	2.04	17.2
O=C(O)[C@H]1C2CCC(CC2)[C@@H]1Nc1nc(-c2c[nH]c3ncc(F)cc23)ncc1F	91.6	97.8	-9.1	< 0	< 0	11.9	55.2	0.663	2.93	< 0	< 0	34
C(=C\c1nc2ccccc2[nH]1)/c1ccc2c(c1)OCO2	110	50.4	6.95	57.1	71.2	15.3	29.1	< 0	< 0	5.91	73.3	-23.6
Cc1c(F)cccc1NC(=O)Nc1ccc(Cl)c(S(=O)(=O)[C@H]2CCCNC2)c1O	115	118	-8.8	< 0	< 0	15.9	41.5	8.93	< 0	0.356	< 0	13.1
NC(=O)c1c(N)sc2c1CCCCC2	87	32	6.02	< 0	8.3	4.8	-4.48	< 0	< 0	0.638	1.6	-7.51
OCCCCn1cnc2c(O)nc(NCc3ccc(Cl)c(Cl)c3)nc21	95.4	106	5.96	< 0	< 0	18.9	91.1	< 0	< 0	< 0	< 0	7.89
